Data on six compounds can be found in PubChem BioAssay (EPA / NIEHS).

What all share (conditions): mRNA level, 48 h; actives raise or lower the signal
Read-out in assay [1]: Tumor necrosis factor receptor superfamily member 6 (Homo sapiens) (UniProt P25445)
Nature of the assay: LTEA_HepaRG_FAS: Life Technologies and Expression Analysis (LTEA) Assay for Fas cell surface death receptor (FAS) using HepaRG (AID 2283447). Put shortly:
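FAS transcript level was measured by TaqMan qRT-PCR against three housekeeping genes after 48 h chemical exposure. Cells were HepaRG, 0.5% DMSO vehicle, with a top concentration of 100 uM and half-log dilutions over eight points, in duplicate.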

Read-out in assay [2]: Fatty acid synthase (Homo sapiens) (UniProt P49327)
Nature of the assay: LTEA_HepaRG_FASN: Life Technologies and Expression Analysis (LTEA) Assay for Fatty Acid Synthase (FASN) using HepaRG (AID 2283448).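 On AC50: differentiated human HepaRG liver cells in serum-free induction medium.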 In outline:
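HepaRG, 48 h exposure, 8-pt half-log series top 100 uM, 0.5% DMSO vehicle, duplicates. Readout: FASN transcript by Fluidigm qRT-PCR; housekeeping-normalized; bidirectional curve fit vs DMSO baseline.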

Read-out in assay [3]: Cyclin D2 (CCND2), CCND2 (gene 894)
Nature of the assay: LTEA_HepaRG_CCND2: Life Technologies and Expression Analysis (LTEA) Assay for Cyclin D2 (CCND2) using HepaRG (AID 2283449). In outline:
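CCND2 transcript levels, quantified by qRT-PCR and normalised to three housekeeping genes, were fitted bidirectionally against 0.5% DMSO. HepaRG cultures were dosed 48 h in duplicate with an 8-point half-log series up to 100 uM.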

Read-out in assay [4]: Cyclin Dependent Kinase Inhibitor 1A (CDKN1A), CDKN1A (gene 1026)
Nature of the assay: LTEA_HepaRG_CDKN1A: Life Technologies and Expression Analysis (LTEA) Assay for Cyclin Dependent Kinase Inhibitor 1A (CDKN1A) using HepaRG (AID 2283450). Put shortly:
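HepaRG, 48 h dosing, 8-pt half-log series from 100 uM top, 0.5% DMSO vehicle, duplicates. Readout: TaqMan qRT-PCR of CDKN1A transcript, housekeeping-normalized (ACTB, GAPDH, POLR2A). Up/down curve fit relative to DMSO.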

Read-out in assay [5]: Cyclin D1 (CCND1), CCND1 (gene 595)
Nature of the assay: LTEA_HepaRG_CCND1: Life Technologies and Expression Analysis (LTEA) Assay for Cyclin D1 (CCND1) using HepaRG (AID 2283451).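 On AC50: differentiated human HepaRG liver cells in serum-free induction medium; TaqMan qRT-PCR transcript level normalised to ACTB GAPDH and POLR2A housekeeping genes.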 Put shortly: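 qRT-PCR (Fluidigm 96.96 array) read-out of transcript level, housekeeping-normalized (ACTB/GAPDH/POLR2A). HepaRG cells, 48 h chemical exposure, 8-point half-log series from 100 uM, 0.5% DMSO vehicle; gain or loss relative to DMSO baseline.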

Read-out in assay [6]: catalase (CAT), CAT (gene 847)
Briefly: LTEA_HepaRG_CAT: Life Technologies and Expression Analysis (LTEA) Assay for catalase (CAT) using HepaRG (AID 2283452). Put shortly:
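Expression of CAT was quantified by TaqMan qRT-PCR with ACTB/GAPDH/POLR2A normalization after 48 h chemical exposure of HepaRG. Eight-point half-log series, top 100 uM, in 0.5% DMSO; gain or loss fitted against vehicle.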

Read-out in assay [7]: flavin-containing dimethylaniline monooxygenases 3 (FMO3), FMO3 (gene 2328)
Nature of the assay: LTEA_HepaRG_FMO3: Life Technologies and Expression Analysis (LTEA) Assay for flavin-containing dimethylaniline monooxygenases 3 (FMO3) using HepaRG (AID 2283453).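 On AC50: differentiated human HepaRG liver cells in serum-free induction medium.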 In outline: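 Eight-point concentration-response in serum-free HepaRG cultures (top 100 uM, 0.5% DMSO, 48 h). Read-out: FMO3 mRNA level normalized to three endogenous control genes, fitted bidirectionally versus vehicle.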

Read-out in assay [8]: Cytochrome P450 (CYP1A1), CYP1A1 (gene 1543)
Nature of the assay: LTEA_HepaRG_CYP1A1: Life Technologies and Expression Analysis (LTEA) Assay for Cytochrome P450 (CYP1A1) using HepaRG (AID 2283454). Put shortly:
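qRT-PCR read-out: CYP1A1 transcript normalized to three housekeeping genes, fitted bidirectionally against 0.5% DMSO vehicle baseline. Human HepaRG cells, 48 h chemical exposure, 8-point half-log series topping at 100 uM.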

Read-out in assay [9]: CFLAR gene, CFLAR (gene 8837)
Briefly: LTEA_HepaRG_CFLAR: Life Technologies and Expression Analysis (LTEA) Assay for CFLAR gene using HepaRG (AID 2283455). In outline:
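Transcript level by qRT-PCR (normalized to ACTB, GAPDH and POLR2A) after 48 h chemical exposure of HepaRG cells, top concentration 100 uM with half-log steps, 0.5% DMSO vehicle, duplicates; fitted bidirectionally against DMSO baseline.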

Read-out in assay [10]: Forkhead box O1 (FOXO1), FOXO1 (gene 2308)
Nature of the assay: LTEA_HepaRG_FOXO1: Life Technologies and Expression Analysis (LTEA) Assay for Forkhead box O1 (FOXO1) using HepaRG (AID 2283456). Put shortly: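 FOXO1 transcript quantified by qRT-PCR after 48 h chemical exposure (top 100 uM, half-log steps, 0.5% DMSO) of HepaRG cells, housekeeping-normalized (ACTB/GAPDH/POLR2A). Changes fitted in both directions relative to vehicle.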

Read-out in assay [11]: growth arrest and DNA damage 45 (GADD45A), GADD45A (gene 1647)
Briefly: LTEA_HepaRG_GADD45A: Life Technologies and Expression Analysis (LTEA) Assay for growth arrest and DNA damage 45 (GADD45A) using HepaRG (AID 2283458). Put shortly:
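HepaRG, 48 h exposure, 8 conc. (top 100 uM, half-log steps), 0.5% DMSO vehicle, duplicates. Read-out: qRT-PCR mRNA level, housekeeping-normalized (ACTB/GAPDH/POLR2A). Curves fit bidirectionally vs DMSO baseline.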

Read-out in assay [12]: Forkhead box O3 (FOXO3), FOXO3 (gene 2309)
Briefly: LTEA_HepaRG_FOXO3: Life Technologies and Expression Analysis (LTEA) Assay for Forkhead box O3 (FOXO3) using HepaRG (AID 2283459). Put shortly:
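FOXO3 transcript measured by qRT-PCR (normalized to ACTB, GAPDH, POLR2A) after 48 h exposure of HepaRG cells in serum-free induction medium. Duplicates, eight half-log concentrations up to 100 uM, 0.5% DMSO; gain or loss fitted against DMSO.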

Read-out in assay [13]: growth arrest and DNA damage 45 (GADD45B), GADD45B (gene 4616)
Nature of the assay: LTEA_HepaRG_GADD45B: Life Technologies and Expression Analysis (LTEA) Assay for growth arrest and DNA damage 45 (GADD45B) using HepaRG (AID 2283461). In outline:
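qRT-PCR read-out (Fluidigm TaqMan, housekeeping-normalized) of mRNA change in human HepaRG cells after 48 h chemical exposure; 8-point curve, top 100 uM, half-log steps, 0.5% DMSO vehicle; gain or loss fitted relative to DMSO baseline.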

Read-out in assay [14]: ABC Transporter (ABCC3), ABCC3 (gene 8714)
Nature of the assay: LTEA_HepaRG_ABCC3: Life Technologies and Expression Analysis (LTEA) Assay for ABC Transporter (ABCC3) using HepaRG (AID 2283462). Put shortly:
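qRT-PCR read-out of ABCC3 transcript, normalized to three housekeeping genes (ACTB, GAPDH, POLR2A), after 48 h chemical exposure of human HepaRG cells. Eight half-log concentrations, highest 100 uM, in 0.5% DMSO; gain or loss fitted relative to DMSO baseline.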

Read-out in assay [15]: ABC Transporter (ABCB11), ABCB11 (gene 8647)
Briefly: LTEA_HepaRG_ABCB11: Life Technologies and Expression Analysis (LTEA) Assay for ABC Transporter (ABCB11) using HepaRG (AID 2283463). Put shortly: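 ABCB11 transcript levels quantified by TaqMan qRT-PCR against three housekeeping genes after 48 h chemical exposure of HepaRG cultures. Concentrations up to 100 uM in half-log steps, 0.5% DMSO vehicle; both induction and suppression scored.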

Read-out in assay [16]: ABC Transporter (ABCC2), ABCC2 (gene 1244)
Briefly: LTEA_HepaRG_ABCC2: Life Technologies and Expression Analysis (LTEA) Assay for ABC Transporter (ABCC2) using HepaRG (AID 2283464). In outline: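 qRT-PCR (TaqMan, Fluidigm array) read-out of ABCC2 mRNA, normalized to three housekeeping genes. Differentiated HepaRG cells were treated 48 h in serum-free induction medium with 8-point half-log series from 100 uM in 0.5% DMSO; curves fitted bidirectionally relative to DMSO.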

Read-out in assay [17]: ABC Transporter (ABCB1), ABCB1 (gene 5243)
Nature of the assay: LTEA_HepaRG_ABCB1: Life Technologies and Expression Analysis (LTEA) Assay for ABC Transporter (ABCB1) using HepaRG (AID 2283460). Put shortly:
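ABCB1 transcript level measured by TaqMan qRT-PCR against three housekeeping genes after 48 h chemical exposure of differentiated HepaRG cells. Top concentration 100 uM, half-log steps, eight points, 0.5% DMSO vehicle; bidirectional fit relative to DMSO.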

SMILES strings stand for the structures. Values joined by “and” are separate entries in the source; they are usually repeats but may differ in a detail not shown here. Equal entries are not always repeated. A structure can be active in one record and inactive in another. Active and inactive are the calls of the source. How the source made its calls: active means hit-call score of the fitted dose curve at least 0.9, where 1 is the maximum; inactive means score below 0.9.

Sequence of Fatty acid synthase (Homo sapiens) (P49327 whole entry, looked up): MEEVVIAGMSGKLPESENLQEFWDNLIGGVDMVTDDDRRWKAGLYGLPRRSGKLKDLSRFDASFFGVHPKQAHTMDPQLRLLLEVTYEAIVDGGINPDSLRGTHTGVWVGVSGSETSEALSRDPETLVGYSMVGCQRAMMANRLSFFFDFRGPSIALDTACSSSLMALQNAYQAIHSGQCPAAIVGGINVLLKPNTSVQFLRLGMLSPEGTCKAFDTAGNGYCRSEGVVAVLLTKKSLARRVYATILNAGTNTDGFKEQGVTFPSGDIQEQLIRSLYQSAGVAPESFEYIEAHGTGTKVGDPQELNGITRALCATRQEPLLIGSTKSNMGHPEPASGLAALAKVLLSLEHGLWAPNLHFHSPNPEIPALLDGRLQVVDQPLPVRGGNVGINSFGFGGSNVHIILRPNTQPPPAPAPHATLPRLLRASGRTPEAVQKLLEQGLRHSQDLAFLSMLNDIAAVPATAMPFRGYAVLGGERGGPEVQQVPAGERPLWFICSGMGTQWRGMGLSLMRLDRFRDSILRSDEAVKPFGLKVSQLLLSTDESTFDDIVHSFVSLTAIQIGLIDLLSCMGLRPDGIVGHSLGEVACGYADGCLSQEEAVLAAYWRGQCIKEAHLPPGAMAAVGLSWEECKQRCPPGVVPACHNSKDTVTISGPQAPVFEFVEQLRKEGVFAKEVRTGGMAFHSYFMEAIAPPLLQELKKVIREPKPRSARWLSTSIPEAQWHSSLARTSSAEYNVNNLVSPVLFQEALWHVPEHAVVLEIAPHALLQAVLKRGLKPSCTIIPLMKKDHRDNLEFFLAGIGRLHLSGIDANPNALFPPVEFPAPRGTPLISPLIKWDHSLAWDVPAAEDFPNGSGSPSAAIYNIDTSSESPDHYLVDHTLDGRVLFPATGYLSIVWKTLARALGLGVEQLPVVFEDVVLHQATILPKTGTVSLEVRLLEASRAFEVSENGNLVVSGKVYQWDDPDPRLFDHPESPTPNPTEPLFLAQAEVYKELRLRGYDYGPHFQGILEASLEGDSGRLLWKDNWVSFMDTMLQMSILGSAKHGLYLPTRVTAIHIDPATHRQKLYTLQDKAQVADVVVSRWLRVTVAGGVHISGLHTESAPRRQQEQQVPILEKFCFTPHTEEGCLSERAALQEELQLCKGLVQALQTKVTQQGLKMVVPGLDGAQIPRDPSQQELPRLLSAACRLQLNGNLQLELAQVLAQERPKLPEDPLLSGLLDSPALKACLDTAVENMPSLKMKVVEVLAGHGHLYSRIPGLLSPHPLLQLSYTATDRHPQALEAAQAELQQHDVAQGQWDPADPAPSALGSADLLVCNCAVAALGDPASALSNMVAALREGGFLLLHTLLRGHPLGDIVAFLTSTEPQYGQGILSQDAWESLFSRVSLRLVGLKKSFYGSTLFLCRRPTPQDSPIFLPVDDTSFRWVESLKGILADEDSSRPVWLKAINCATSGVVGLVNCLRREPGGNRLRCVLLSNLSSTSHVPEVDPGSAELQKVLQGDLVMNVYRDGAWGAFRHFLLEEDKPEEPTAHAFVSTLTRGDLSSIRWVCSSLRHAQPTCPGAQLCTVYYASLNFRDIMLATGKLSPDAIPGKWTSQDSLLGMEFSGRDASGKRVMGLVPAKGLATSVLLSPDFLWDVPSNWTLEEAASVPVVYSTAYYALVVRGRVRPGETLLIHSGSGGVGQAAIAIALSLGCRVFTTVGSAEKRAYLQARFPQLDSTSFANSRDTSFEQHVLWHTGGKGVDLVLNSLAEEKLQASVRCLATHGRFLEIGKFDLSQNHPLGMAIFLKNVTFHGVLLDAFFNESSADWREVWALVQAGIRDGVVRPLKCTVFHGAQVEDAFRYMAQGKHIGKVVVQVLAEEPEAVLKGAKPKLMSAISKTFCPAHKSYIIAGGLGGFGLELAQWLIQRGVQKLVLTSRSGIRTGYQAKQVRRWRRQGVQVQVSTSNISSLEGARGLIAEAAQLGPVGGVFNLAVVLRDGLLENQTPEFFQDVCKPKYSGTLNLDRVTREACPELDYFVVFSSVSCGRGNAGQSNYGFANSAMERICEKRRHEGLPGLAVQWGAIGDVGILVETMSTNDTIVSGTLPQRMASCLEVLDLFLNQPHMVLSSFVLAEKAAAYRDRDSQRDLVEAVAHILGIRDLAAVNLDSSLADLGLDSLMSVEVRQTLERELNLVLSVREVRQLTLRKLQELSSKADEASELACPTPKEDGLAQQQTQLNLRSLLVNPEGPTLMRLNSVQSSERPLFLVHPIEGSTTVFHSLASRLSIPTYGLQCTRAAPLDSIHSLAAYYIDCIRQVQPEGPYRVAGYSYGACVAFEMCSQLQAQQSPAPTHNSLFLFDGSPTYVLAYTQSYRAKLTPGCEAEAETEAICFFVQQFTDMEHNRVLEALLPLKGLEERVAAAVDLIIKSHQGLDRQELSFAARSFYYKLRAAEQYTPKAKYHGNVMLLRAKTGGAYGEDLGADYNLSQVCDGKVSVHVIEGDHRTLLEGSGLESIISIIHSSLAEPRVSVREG

Regarding `OC(c1ccc(Cl)cc1)(c1cncnc1)c1ccccc1Cl` (stereo unspecified), the AC50 is 81 µM (active) in [1]; 87.3 µM (active) in [2]; 70.5 µM (active) in assay [4]; 50 µM (active) in [5]; 87.6 µM (active) in assay [6]; 77.8 µM (active) in assay [7]. In addition, the AC50 was 13 µM (active) in assay [8]; 79 µM (active) in assay [10]; 72.4 µM (active) in assay [11]; 66.2 µM (active) in [13]; 89.4 µM (active) in assay [15]; 2.46 µM (active) in assay [16]. The outcome in [3], in assay [9], in assay [12] and in [14] was inactive.

In the case of `COC(=O)N(OC)c1ccccc1COc1ccn(-c2ccc(Cl)cc2)n1`, the AC50 in assay [1] is 78.3 µM (active); in [4] it was 79 µM (active); in assay [6], 68.4 µM (active); in assay [7], 75.7 µM (active); in assay [8], 13 µM (active); in [10] it was 50 µM (active). For the same compound, the AC50 is 60 µM (active) in assay [11] and 38.4 µM (active) in assay [15]. Moreover, the compound was called inactive in assay [2], in assay [5], in [9], in assay [12], in assay [13] and in assay [14]. The compound was classed as inactive in [16].

Turning to `COC(=O)C=C(C)OP(=O)(OC)OC`, the compound was called inactive in assay [1], in assay [2], in assay [3], in assay [4], in assay [5] and in assay [6]. In addition, the outcome in assay [7], in assay [8], in [9], in [10], in [11] and in assay [12] was inactive. In addition, the outcome in assay [13], in assay [14] and in assay [16] was inactive. Moreover, in assay [15], the AC50 was 21.4 µM (active).

With `C#CCOS(=O)OC1CCCCC1Oc1ccc(C(C)(C)C)cc1` (stereo unspecified), the AC50 in assay [1] is 44.8 µM (active); in assay [2], 27.5 µM (active); in assay [4], 12.9 µM (active); in assay [6], 20.5 µM (active); in [7] it was 27.2 µM (active); in assay [9], 27.4 µM (active). Further, the AC50 is 32 µM (active) in [10]; 50 µM (active) in assay [11]; 50 µM (active) in [17]; 23.2 µM (active) in assay [15]; 23.6 µM (active) in [16]. Besides, the call in [3], in assay [5], in assay [8], in assay [12] and in assay [14] was inactive.

Turning to `COP(N)(=O)SC` (stereo unspecified), the call in assay [1], in [2], in assay [3], in assay [4], in [5] and in assay [6] was inactive. Moreover, the compound was called inactive in assay [7], in assay [8], in assay [9], in [10], in assay [11] and in assay [12]. The call in [17], in assay [14], in assay [15] and in assay [16] was inactive.

For the compound `CCCN(CCC)c1c([N+](=O)[O-])cc(S(N)(=O)=O)cc1[N+](=O)[O-]`, the AC50 is 94.6 µM (active) and 74.2 µM (active) in assay [2]; 96.1 µM (active) in assay [4]; 91.3 µM (active) and 79.8 µM (active) in assay [5]; 93.6 µM (active) and 50 µM (active) and 77.6 µM (active) in assay [6]; 95.4 µM (active) and 77.8 µM (active) and 76.4 µM (active) in [7]; 11.5 µM (active) and 50 µM (active) and 35.1 µM (active) in assay [8]. The AC50 is 75.8 µM (active) and 76.8 µM (active) in [9]; 90.2 µM (active) in [10]; 85.9 µM (active) in assay [11]; 93.9 µM (active) and 76.9 µM (active) in assay [12]; 93.6 µM (active) and 74.3 µM (active) and 90.4 µM (active) in [14]; 82 µM (active) in assay [15]. Besides, the AC50 in [16] was 92.1 µM (active) and 82.3 µM (active) and 84.7 µM (active). For the same compound, the call in assay [2], in assay [3], in assay [4], in assay [5], in assay [9] and in assay [10] was inactive. Besides, the compound was called inactive in assay [11], in assay [12] and in assay [15].

The term AC50 denotes the concentration giving half of the maximal activity seen.
